Measurements: PubChem BioAssay (NCATS)
Inconclusive results are not listed. Where a call stands in place of a potency, no number is given. Active and inactive are the calls of the source. The call rests on the fitted dose curve; in most records, active means well fitted curve in the direction sought with a large enough effect; inconclusive means small, poorly fitted or top-dose-only effect, or another doubt; inactive means no such curve, though single readings can be large; an effect the other way counts as inactive or inconclusive. Bridge positions count the residues as written; N and C are the ends. Square brackets hold non-standard residues; d marks the D form. Peptide text beside a SMILES is read from it. * marks the point of attachment. Octanoyl(6-Me) = CCC(C)CCCCC(=O)*; Dab = NCC[CH](N)C(=O)O

Assays:
3D7 = experiment: qHTS profiling for inhibitors of Plasmodium falciparum proliferation (AID 504749); further: nearly all actives have a fitted effect of over 60% in size; conditions: P. falciparum in erythrocytes, SYBR Green DNA, 72 h; series mostly up to 28.7 µM
How it was run: (§1)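 Parasite proliferation within erythrocytes, 72 h exposure. Endpoint: SYBR Green I fluorescence after overnight lysis at room temperature. Controls: 0.29 uM artemisinin, DMSO.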

7G8 = experiment: as above; conditions: P. falciparum in erythrocytes, SYBR Green DNA, 72 h; series mostly up to 28.7 µM
How it was run: as §1

CP185 = experiment: as above; conditions: P. falciparum in erythrocytes, SYBR Green DNA, 72 h; series mostly up to 28.7 µM
How it was run: as §1

CP211 = experiment: as above; conditions: P. falciparum in erythrocytes, SYBR Green DNA, 72 h; series mostly up to 28.7 µM
How it was run: as §1

CP215 = experiment: as above; conditions: P. falciparum in erythrocytes, SYBR Green DNA, 72 h; series mostly up to 28.7 µM
How it was run: as §1

CP217 = experiment: as above; conditions: P. falciparum in erythrocytes, SYBR Green DNA, 72 h; series mostly up to 28.7 µM
How it was run: as §1

CP252 = experiment: as above; conditions: P. falciparum in erythrocytes, SYBR Green DNA, 72 h; series mostly up to 28.7 µM
How it was run: as §1

CP268 = experiment: as above; conditions: P. falciparum in erythrocytes, SYBR Green DNA, 72 h; series mostly up to 28.7 µM
How it was run: as §1

CP297 = experiment: as above; conditions: P. falciparum in erythrocytes, SYBR Green DNA, 72 h; series mostly up to 28.7 µM
How it was run: as §1

DIV14 = experiment: as above; conditions: P. falciparum in erythrocytes, SYBR Green DNA, 72 h; series mostly up to 28.7 µM
How it was run: as §1

DIV30 = experiment: as above; conditions: P. falciparum in erythrocytes, SYBR Green DNA, 72 h; series mostly up to 28.7 µM
How it was run: as §1

FAB9 = experiment: as above; conditions: P. falciparum in erythrocytes, SYBR Green DNA, 72 h; series mostly up to 28.7 µM
How it was run: as §1

ICS = experiment: as above; conditions: P. falciparum in erythrocytes, SYBR Green DNA, 72 h; series mostly up to 28.7 µM
How it was run: as §1

JCK = experiment: as above; conditions: P. falciparum in erythrocytes, SYBR Green DNA, 72 h; series mostly up to 28.7 µM
How it was run: as §1

N140 = experiment: as above; conditions: P. falciparum in erythrocytes, SYBR Green DNA, 72 h; series mostly up to 28.7 µM
How it was run: as §1

PC49 = experiment: as above; conditions: P. falciparum in erythrocytes, SYBR Green DNA, 72 h; series mostly up to 28.7 µM
How it was run: as §1

TAB113 = experiment: as above; conditions: P. falciparum in erythrocytes, SYBR Green DNA, 72 h; series mostly up to 28.7 µM
How it was run: as §1

TAB165 = experiment: as above; conditions: P. falciparum in erythrocytes, SYBR Green DNA, 72 h; series mostly up to 28.7 µM
How it was run: as §1

[1] = S16 Schwann cell PMP22 intronic element firefly luciferase assay (AID 624032); further: nearly all actives have a fitted effect of over 30% in size
How it was run: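 Rat S16 Schwann cells stably carrying a PMP22 intronic element-driven Fluc reporter were seeded overnight, then exposed to compounds for 24 h at 37 °C. Luminescence was normalized to PTC124 (positive control) and DMSO (0% activity).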

CP325 = experiment: qHTS profiling for inhibitors of Plasmodium falciparum proliferation (AID 504749); further: nearly all actives have a fitted effect of over 60% in size; conditions: P. falciparum in erythrocytes, SYBR Green DNA, 72 h; series mostly up to 28.7 µM
How it was run: as §1
Potency means the concentration at half of the fitted maximal effect.

| SMILES | Potency (3D7) | Potency (7G8) | Potency (CP185) | Potency (CP211) | Potency (CP215) | Potency (CP217) | Potency (CP252) | Potency (CP268) | Potency (CP297) | Potency (DIV14) | Potency (DIV30) | Potency (FAB9) | Potency (ICS) | Potency (JCK) | Potency (N140) | Potency (PC49) | Potency (TAB113) | Potency (TAB165) | Potency [1] | Potency (CP325) |
| --- | --- | --- | --- | --- | --- | --- | --- | --- | --- | --- | --- | --- | --- | --- | --- | --- | --- | --- | --- | --- |
| CCN1/C(=C/C=C/C=C/c2sc3ccccc3[n+]2CC)Sc2ccccc21 | 2 µM (active) | 0.891 µM (active) | 3.98 µM (active) | 6.01 µM (active) | 6.75 µM (active) | 4.47 µM (active) | 3.98 µM (active) | 12 µM (active) | 12 µM (active) | 8.49 µM (active) | 12 µM (active) | 3.16 µM (active) | 1 µM (active) | 11.2 µM (active) | 5.62 µM (active) | 5.62 µM (active) | 5.01 µM (active) | 3.98 µM (active) | – | – |
| CCC(C)CCCCC(=O)NC(CCN)C(=O)NC(C(=O)NC(CCN)C(=O)NC1CCNC(=O)C(C(C)O)NC(=O)C(CCN)NC(=O)C(CCN)NC(=O)C(CC(C)C)NC(=O)C(Cc2ccccc2)NC(=O)C(CCN)NC1=O)C(C)O (centres undefined) ({Octanoyl(6-Me)}-[Dab]T[Dab][Dab][Dab]FL[Dab][Dab]T; lactam 4-C; configuration not given here) | inactive | inactive | inactive | inactive | inactive | – | inactive | inactive | inactive | inactive | inactive | inactive | inactive | inactive | inactive | inactive | – | – | inactive | inactive |
| CO/N=C(/C(=O)N[C@@H]1C(=O)N2C(C(=O)O)=CCS[C@H]12)c1csc(N)n1 | inactive | inactive | inactive | inactive | inactive | inactive | inactive | inactive | inactive | – | inactive | inactive | inactive | inactive | inactive | inactive | inactive | inactive | inactive | inactive |
| CO[C@@H]1[C@@H](OC2OC(C)C(OC3CC(C)(O)C(OC(=O)CC(C)C)C(C)O3)C(N(C)C)C2O)[C@@H](CC=O)C[C@@H](C)C(=O)/C=C\C2O[C@H]2C[C@@H](C)OC(=O)C[C@H]1OC(C)=O (some centres undefined) | 11.2 µM (active) | 8.91 µM (active) | 7.94 µM (active) | – | – | 10 µM (active) | 5.01 µM (active) | 8.49 µM (active) | – | 12 µM (active) | – | inactive | 5.01 µM (active) | inactive | 8.91 µM (active) | inactive | 12.6 µM (active) | – | 5.73 µM (active) | 2.69 µM (active) |
| CC(C)CN(C[C@@H](OP(=O)(O)O)[C@H](Cc1ccccc1)NC(=O)O[C@@H]1CCOC1)S(=O)(=O)c1ccc(N)cc1 | inactive | inactive | inactive | inactive | inactive | inactive | inactive | inactive | inactive | inactive | inactive | inactive | inactive | inactive | inactive | inactive | inactive | inactive | inactive | inactive |
| CC(=O)O[C@@]12CO[C@@H]1C[C@H](O)[C@@]1(C)C(=O)[C@H](O)C3=C(C)[C@@H](OC(=O)C(O)[C@@H](NC(=O)OC(C)(C)C)c4ccccc4)C[C@@](O)([C@@H](OC(=O)c4ccccc4)[C@H]21)C3(C)C (some centres undefined) | 0.0251 µM (active) | 0.398 µM (active) | 0.0251 µM (active) | 0.0426 µM (active) | 0.0675 µM (active) | 0.0447 µM (active) | 0.0178 µM (active) | – | 0.0953 µM (active) | 1.2 µM (active) | 0.0536 µM (active) | – | 0.112 µM (active) | inactive | 0.0891 µM (active) | – | 0.0316 µM (active) | 0.141 µM (active) | – | – |
| CCC(=O)O[C@@H](OP(=O)(CCCCc1ccccc1)CC(=O)N1C[C@H](C2CCCCC2)C[C@H]1C(=O)O)C(C)C (some centres undefined) | inactive | 12.6 µM (active) | inactive | inactive | inactive | inactive | inactive | inactive | inactive | inactive | inactive | inactive | inactive | inactive | inactive | inactive | inactive | inactive | inactive | inactive |
| CC1(C)S[C@@H]2[C@H](NC(=O)COc3ccccc3)C(=O)N2[C@H]1C(=O)O | inactive | inactive | inactive | inactive | inactive | inactive | inactive | inactive | inactive | inactive | inactive | inactive | inactive | inactive | inactive | inactive | inactive | inactive | inactive | inactive |
| CC1CCC(C(C)C)C(OC(=O)c2ccccc2O)C1 (centres undefined) | inactive | inactive | inactive | inactive | inactive | inactive | inactive | inactive | inactive | inactive | inactive | inactive | inactive | inactive | inactive | inactive | inactive | inactive | inactive | inactive |
| CC(C)(CO)C(O)C(=O)NCCCC(=O)O (centres undefined) | – | – | – | – | 12 µM (active) | – | – | – | – | – | – | inactive | – | – | – | inactive | inactive | 0.0398 µM (active) | inactive | – |
| Cc1cc(CC(C)CC(C)(C)C)n(O)c(=O)c1 (centres undefined) | 2 µM (active) | 2.82 µM (active) | 1.12 µM (active) | 3.38 µM (active) | 2.13 µM (active) | 2.82 µM (active) | 2.82 µM (active) | 2.69 µM (active) | 1.69 µM (active) | 1.51 µM (active) | 3.79 µM (active) | – | 2.51 µM (active) | 11.2 µM (active) | 1 µM (active) | – | 2.82 µM (active) | 1.78 µM (active) | 16.1 µM (active) | 2.39 µM (active) |
| Nc1nc(Cl)nc2c1ncn2C1CC(O)C(CO)O1 (centres undefined) | – | – | – | inactive | inactive | – | – | inactive | inactive | inactive | inactive | – | – | – | – | – | – | – | – | inactive |
| NC1=NC(S)C2N=CN=C2N1 (centres undefined) | inactive | – | inactive | inactive | inactive | inactive | – | inactive | inactive | inactive | inactive | inactive | inactive | inactive | inactive | inactive | inactive | inactive | 1.44 µM (active) | inactive |
| O=NCc1ccc([N+](=O)[O-])o1 | – | 8.91 µM (active) | – | inactive | – | inactive | – | – | – | – | – | inactive | – | inactive | – | inactive | – | – | 12.8 µM (active) | inactive |
| CN1CC[C@H](CN2c3ccccc3Sc3ccccc32)C1 | – | 1.41 µM (active) | – | – | – | 11.2 µM (active) | 11.2 µM (active) | 15.1 µM (active) | 6.75 µM (active) | 4.26 µM (active) | 13.5 µM (active) | – | 2 µM (active) | – | 11.2 µM (active) | – | – | 12.6 µM (active) | 32.2 µM (active) | 15.1 µM (active) |
| CN(C)CCCCCCN(C)C | inactive | inactive | inactive | inactive | inactive | inactive | inactive | inactive | inactive | inactive | inactive | inactive | inactive | inactive | inactive | inactive | inactive | inactive | – | inactive |
| C1OCOCO1 | inactive | inactive | inactive | inactive | inactive | inactive | inactive | inactive | inactive | inactive | inactive | inactive | inactive | inactive | inactive | inactive | inactive | inactive | inactive | inactive |
| S=C1NC=NC2N=CNC12 (centres undefined) | inactive | – | inactive | – | – | inactive | inactive | – | – | – | – | inactive | inactive | inactive | inactive | inactive | inactive | inactive | 2.87 µM (active) | – |
| C/C=C\c1ccc(OC)cc1 | inactive | inactive | inactive | inactive | inactive | inactive | inactive | inactive | inactive | inactive | inactive | inactive | inactive | inactive | inactive | inactive | inactive | inactive | inactive | inactive |
